# In PubChem BioAssay (Tox21):
# Records with an inconclusive call do not appear. Calls of active or inactive are those of the source. The call rests on the fitted dose curve; in most records, active means well fitted activation curve with a large enough effect in the signal ratio in the repeat runs (not every such curve was filed as active); inconclusive means weak or mixed curves, or effect the other way; inactive means no such curve, though single readings can be large or run the other way; the % refers to the signal ratio.
# Experiment: qHTS assay for small molecule agonists of the antioxidant response element (ARE) signaling pathway (AID 743202)
# Settings: HepG2 ARE-bla reporter, beta-lactamase FRET, 16 h; series mostly up to 73.3 µM; activation: at the top concentration
# From the text: U.S. Tox21 Program National Center for Advancing Translational Sciences [NCATS] NIH Chemical Genomics Center [NCGC] U.S. Environmental Protection Agency [EPA] National Institutes of Environmental Health Sciences [NIEHS] National Toxicology Program [NTP] U.S. Food and Drug Administration [FDA] Tox21 Assay Overview: Oxidative stress has been implicated in the pathogenesis of a variety of diseases ranging from cancer to neurodegeneration. The antioxidant response element (ARE) signaling pathway plays an important role in the amelioration of oxidative stress. The CellSensor ARE-bla HepG2 cell line (Invitrogen) can be used for analyzing the Nrf2/antioxidant response signaling pathway. Nrf2 (NF-E2-related factor 2) and Nrf1 are transcription factors that bind to AREs and activate these genes. The CellSensor ARE-bla Hep G2 cell line contains a beta-lactamase reporter gene under control of the Antioxidant Response Element (ARE) stably integrated into HepG2 cells. The activation of the report gene under culture conditions can be detected by fluorescence intensity. This cell line has been used to screen the Tox21 10K compound library to identify agonists that induce oxidative stress.
# Tox21 Assay Protocol Summary: The ARE-bla cells were dispensed at 2,000 cells/5 ul/well in 1536-well black wall/clear bottom plates using a Multidrop dispenser. After the assay plates were incubated at a 37 C/5% CO2 incubator for 5 hours, 23 nL of compounds dissolved in DMSO, positive controls or DMSO only was transferred to the assay plate by a pin tool. The plates were incubated at 37 C for 16 hours. After 1 uL of LiveBLAzer B/G FRET substrate was added using a Flying Reagent Dispenser, the plates were incubated at room temperature for 2 hours, and fluorescence intensity was measured by an Envision plate reader.
# On the % scale 0 is the no-effect control and ±100 the full control effect; potency means the concentration at half of the fitted maximal effect.
SMILES,activation,Potency
CO[Si](CCCn1c(=O)n(CCC[Si](OC)(OC)OC)c(=O)n(CCC[Si](OC)(OC)OC)c1=O)(OC)OC,-1.82% (inactive),–
COS(=O)(=O)O,-19.2% (inactive),–
CC(=O)c1cc(C)oc1C,8.64% [at 94.8 µM] (inactive),–
CCCCCCCCCCCCCCCCCCOCCO,-2.68% [at 34.3 µM] (inactive),–
Cc1cc(-c2ccccc2)nnc1NCCN1CCOCC1,-8.81% (inactive),–
CCC(=O)CC,-4.11% (inactive),–
C/C(=C1\CCOC(=O)S1)N(C=O)Cc1cnc(C)nc1N,-3.65% (inactive),–
c1ccc(-c2nn[nH]n2)cc1,-1.08% (inactive),–
CCNC(=O)NCc1cccc(Cl)c1,-5.72% (inactive),–
CCn1cc(C(=O)O)c(=O)c2cnc(N3CCCC3)nc21,-1.91% [at 8.36 µM] (inactive),–
C#CCN[C@@H]1CCc2ccccc21,13.3% (inactive),–
CC1=C(C(=O)O)N2C(=O)[C@@H](NC(=O)[C@H](N)C3=CCC=CC3)[C@H]2SC1,3.73% (inactive),–
CCCCOCCOC(=O)COc1ccc(Cl)cc1Cl,-0.38% (inactive),–
CC1=NN(c2ccc(S(=O)(=O)O)cc2)C(=O)C1,-15.3% (inactive),–
O=Cc1ccccc1Cl,-6.45% (inactive),–
C=CC(=O)CCCCC,12.9% [at 94.8 µM] (inactive),–
COC(=O)/C=C\C(=O)O,–,27.3 µM (active)
CC(O)COC(C)(C)C (stereo not given),1.62% (inactive),–
CCC(C)C(C)=O (stereo not given),-2.76% (inactive),–
C=C(C)[C@@H]1CC=C(C)C(=O)C1,2.79% (inactive),–

SMILES,activation,Potency
CCCCCC/C=C/C(=O)OC,-0.828% (inactive),–
CCCCOC(=O)C(C)O (stereo not given),0.185% (inactive),–
CC(=O)CCc1ccc(OC(C)=O)cc1,-4.18% (inactive),–
Cc1c(NC(=O)c2cccnc2)c(=O)n(-c2ccccc2)n1C,-3.26% (inactive),–
C=CCSSCCC,2.64% (inactive),–
O=C1NC(c2ccccc2)(c2ccccc2)C(=O)N1COP(=O)(O)O,3.46% (inactive),–
CCCC(=O)OC/C=C(\C)CCC=C(C)C,0.318% (inactive),–
CO/N=C(/C(=O)N[C@@H]1C(=O)N2C(C(=O)[O-])=C(C[n+]3ccn4ncccc43)CS[C@H]12)c1nsc(N)n1,10.6% (inactive),–
CC(C)C[C@@H]1[C@H](c2ccccc2)OC(=O)N1CCCN1CCCCCC1,-0.254% (inactive),–
C=CCOC(=O)CCCCCC,-11% (inactive),–
CC1(C)[C@H]2CC[C@](C)(C2)[C@H]1O,-3.55% [at 94.8 µM] (inactive),–
CC1OCCC1=O (stereo not given),-1.47% (inactive),–
CC/C(C)=N\O[Si](C)(O/N=C(\C)CC)O/N=C(\C)CC,-13.6% [at 94.8 µM] (inactive),–
CC(=O)O[C@@H]1CC2CCC1(C)C2(C)C (stereo not given in full),-0.0661% (inactive),–
COc1ccc(CCO)cc1,1.46% (inactive),–
CCC[C@@H]1C[C@@H](C(=O)N[C@@H]([C@H]2O[C@H](SC)[C@H](O)[C@@H](O)[C@H]2O)[C@@H](C)O)N(C)C1,-0.433% (inactive),–
CCCCCCCCCCCCCCC(=O)NC(CO)CCCCCCCCCCCCCC (stereo not given),1.91% [at 94.8 µM] (inactive),–
CC(C)NCC(O)c1ccc2ccccc2c1 (stereo not given),-0.432% (inactive),–
CC(N)CCCC(C)(C)O (stereo not given),-0.149% (inactive),–
CCOc1ccccc1OCC1CNCCO1 (stereo not given),2.99% (inactive),–
